CaV13 FRET inh: Disruptors of the CACNA1D IQ motif to Ca2+-dependent inactivation inhibitor domain association, primary screening, Förster resonance energy transfer in intact living … | inhibition, % at 12.3 µM | 340,000 tested, 0.098% active | AID 743397 | HEK cells, CFP/YFP FRET ICDI-IQ, plate reader, 10 min; percent FRET-ratio fall versus neutral wells;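 active = mean replicate inhibition of at least 30% and at least 1% of replicates passing that level; inconclusive = only one of the two criteria is met; inactive = neither criterion is met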
rRNA inh HTS: inhibits bacterial ribosomal RNA function over humanized ribosomes | E. coli WT GFP vs humanized-ribosome RFP mutants, fluorescence, 24 h; hits give low values; DMSO median 0, no signal -100 | GFP signal change (wild-type ribosome), % (test concentration not listed) | 350,000 tested, 1.6% active | AID 720706;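 active = significant combined selectivity score with lowered wild-type GFP, culture density cut under 30%, mutant RFP and density less affected; inactive = any of these conditions unmet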
GSIS activator: GLuc luminescence reporter in INS-1E cells, primary screen for activators of glucose-dependent secretion of insulin; INS-1E GLuc reporter insulin secretion, 2-3 h; activation, % at 16.6 µM; 370,000 tested, 0.61% active;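 active = lowest replicate activation of at least 40%, so every replicate reaches that level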
PGC1a acetyl inh: PGC1a acetylation modulation, inhibitor mode; inhibition, % at 15.6 µM; 350,000 tested, 0.17% active; U2OS PGC1a acetylation, AlphaScreen anti-acetyl-lysine; with virally co-expressed GCN5 acetyltransferase;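 active = every replicate shows inhibition of at least 40%; inconclusive = mean inhibition at least 40% but some replicate below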
DENV2 CPE: DENV2-induced cell death inhibition; DENV2-infected cells, cytopathic effect rescue, plate reader; CPE inhibition, % at 9.99 µM; 350,000 tested, 1.7% active; AID 651640; in the data active = CPE inhibition above about 20%, passing the limit was not always enough; inconclusive = no clear call, values can overlap the other calls; tested in BHK-21 cells
ERAP1 inh: blocks human ERAP1 aminopeptidase activity; Q9NZ08; recombinant ERAP1, Leu-AMC fluorescence, 60 min; inhibition, % at 10.7 µM; 340,000 tested, 0.15% active; AID 652197;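 active = mean replicate inhibition of at least 30%, or all replicates individually reaching that 30% level; inactive = mean below 30% and not every replicate reaching it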
Target sequence (Q9NZ08 whole entry, looked up): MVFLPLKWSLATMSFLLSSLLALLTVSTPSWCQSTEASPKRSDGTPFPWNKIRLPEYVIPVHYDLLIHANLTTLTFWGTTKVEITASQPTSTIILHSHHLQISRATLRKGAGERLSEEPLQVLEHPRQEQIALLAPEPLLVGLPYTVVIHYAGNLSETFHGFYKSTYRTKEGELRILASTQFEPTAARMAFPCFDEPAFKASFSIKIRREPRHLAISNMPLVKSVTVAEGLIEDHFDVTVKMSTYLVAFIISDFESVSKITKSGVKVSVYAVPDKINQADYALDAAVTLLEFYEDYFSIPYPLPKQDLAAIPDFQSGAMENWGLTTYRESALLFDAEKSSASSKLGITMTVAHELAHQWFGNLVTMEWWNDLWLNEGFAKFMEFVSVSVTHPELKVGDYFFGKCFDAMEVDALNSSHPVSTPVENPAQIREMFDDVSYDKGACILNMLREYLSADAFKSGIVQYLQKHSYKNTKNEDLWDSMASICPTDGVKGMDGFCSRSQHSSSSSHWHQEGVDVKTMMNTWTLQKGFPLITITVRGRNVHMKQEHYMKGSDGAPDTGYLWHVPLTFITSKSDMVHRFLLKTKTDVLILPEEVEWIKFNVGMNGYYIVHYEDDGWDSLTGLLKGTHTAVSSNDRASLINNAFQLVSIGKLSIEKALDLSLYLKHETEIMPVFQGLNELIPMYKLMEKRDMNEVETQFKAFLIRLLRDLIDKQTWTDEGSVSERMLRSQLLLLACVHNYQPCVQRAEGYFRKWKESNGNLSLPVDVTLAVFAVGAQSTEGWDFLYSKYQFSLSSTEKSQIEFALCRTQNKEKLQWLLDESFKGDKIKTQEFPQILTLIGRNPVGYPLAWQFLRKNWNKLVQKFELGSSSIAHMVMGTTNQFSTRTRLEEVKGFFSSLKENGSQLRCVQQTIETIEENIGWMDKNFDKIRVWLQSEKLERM
Numbers stand for hits; . = inactive; ? = inconclusive; / = no result shown; + = active, no number. Only some compounds are listed: those with a hit (about 3.2% of all), similar ones and a draw of the others.

SMILES | CaV13 FRET inh | rRNA inh HTS | GSIS activator | PGC1a acetyl inh | DENV2 CPE | ERAP1 inh
N/C(=N\OC(=O)c1ccc(Cl)cc1[N+](=O)[O-])c1cccnc1 | . | -21.8 | . | / | . | .
O=C(CCc1ccccc1)NNC(=O)Nc1ccccc1 | . | . | . | . | . | .
CCCCCCCCCCC(C(=O)O)C1(C(=O)O)CCC(=O)O1 (stereo unspecified) | / | / | / | . | . | 38.5
C[C@H](CO)N1C[C@H](C)[C@@H](CN(C)Cc2cccnc2)Oc2cc(C#CCN(C)C)ccc2S1(=O)=O | / | . | . | . | ? | .
Cn1cccc1-c1cc(C(=O)N/N=C/c2ccccc2Cl)[nH]n1 | . | -22.4 | . | . | . | .
COc1ccc(CN(C)C[C@H]2Oc3ccc(NS(=O)(=O)c4cn(C)cn4)cc3C(=O)N([C@H](C)CO)C[C@@H]2C)cc1 | / | . | . | . | . | .
O=C(C[C@@H]1CC[C@@H]2[C@H](COC[C@@H](O)CN2Cc2ccccc2)O1)NCc1ccccc1Cl | / | . | . | . | 33.4 | .
COc1ccc2c3c([nH]c2c1)[C@H](CO)N(C(=O)c1ccncc1)CC31CCN(C)CC1 | / | . | . | / | / | /
CCc1cc(Cn2nc(C(=O)O)cc2-c2ccccc2)on1 | . | . | . | / | . | .
C[C@H](CO)N1C[C@H](C)[C@@H](CN(C)C(=O)Nc2ccc(C(F)(F)F)cc2)Oc2ccc(NS(=O)(=O)c3cccs3)cc2CC1=O | / | . | . | . | . | .
CCC1CCCCN1C(=O)c1cc(COc2ccc3ncccc3c2)on1 (stereo unspecified) | . | -30 | . | / | . | .
COC(=O)c1c(-c2ccc(SC)cc2)sc2ccc(OC)cc12 | . | . | . | / | . | .
Cc1c(O)ccc(/C(Cc2ccc3ccccc3n2)=N\N)c1O | . | -25.3 | . | . | . | .
CC(C)[C@@H]1CC=CC[C@H](C)Oc2ccccc2C(=O)N(C)[C@@H](C)C(=O)N1 (mixture of isomers) | / | . | . | / | / | /
Cn1c(=O)[nH]c(=O)c2c1nc(NC1CCCC1)n2Cc1ccccc1 | . | . | 45.7 | . | . | .
Cc1c(C)n(C(=O)CN2CCC(C(N)=O)CC2)c2ccccc12 | / | / | . | . | / | /
O=C(C[C@@H]1CC[C@H]2[C@@H](COC[C@@H](O)CN2Cc2cccc(Cl)c2)O1)N1CCOCC1 | / | . | . | . | 90 | .
COc1ccc(C(=O)N(Cc2ccccc2)c2cccc(C)c2)cc1 | . | . | / | / | . | .
CCN(CC)c1ccc2cc(C#N)c(=O)oc2c1 | + | . | . | . | . | .
Cc1ccccc1NC(=O)/C(=C/c1cccs1)NC(=O)c1ccco1 | . | . | . | / | 26.8 | .
Cc1ccc(S(=O)(=O)N(C)C[C@H]2Oc3ccc(NS(C)(=O)=O)cc3CC(=O)N([C@H](C)CO)C[C@H]2C)cc1 | / | . | . | . | . | .
Cc1cc(NC(=O)CCS(=O)(=O)c2nc(-c3ccccc3)cc(C(F)(F)F)n2)no1 | . | / | / | 90 | / | /
O=S(=O)(c1ccccc1)N1CCCCN2[C@@H](CO)[C@H](c3ccc(-c4cncnc4)cc3)[C@@H]2C1 | / | . | . | . | . | .
CCOc1ccccc1N/C(=C(/C(Cl)=C(Cl)Cl)[N+](=O)[O-])n1cncn1 | . | -25.1 | . | . | / | .
COc1ccc(S(=O)(=O)N[C@H]2C=C[C@H](CC(=O)N3CCc4ccccc4C3)O[C@H]2CO)cc1 | / | / | / | . | / | .
SMILES | CaV13 FRET inh | rRNA inh HTS | GSIS activator | PGC1a acetyl inh | DENV2 CPE | ERAP1 inh
O=C(O)COc1ccc(/C=C2/SC(=S)N(Cc3ccccc3)C2=O)cc1 | . | . | . | 71.6 | . | .
C[C@H](CO)N1C[C@H](C)[C@H](CN(C)Cc2ccc(C(=O)O)cc2)Oc2ccc(NC(=O)Nc3cccc4ccccc34)cc2CC1=O | / | . | . | . | . | 51
Cc1ccc(NC(=O)C2CCN(S(C)(=O)=O)CC2)cc1Cl | . | . | . | . | 29 | .
CO[C@@H]1CN(C)C(=O)c2ccc(NC(=O)c3cc(C)on3)cc2OC[C@H](C)N(C)C[C@H]1C | / | . | . | . | . | .
COc1cc2ccccc2cc1C(=O)NC1CCCC1 | . | -21 | / | . | . | .
COc1cc2c(cc1OC)[C@@]1(c3ccccc3)CCCC[C@H]1[C@@H]2NC(=O)C(F)(F)F | . | . | . | / | 20 | .
C[C@@H]1CN([C@@H](C)CO)C(=O)Cc2cc(NC(=O)CCCCCC(=O)Nc3ccccc3N)ccc2O[C@H]1CN(C)Cc1ccc(-c2ccccc2)cc1 | / | / | / | . | 25 | .
